Experiment [1] has as its target Calcium and integrin-binding protein 1 (Homo sapiens) (UniProt Q99828). Description: Primary qHTS for Identification of Calcium Integrin Binding Protein 1 (CIB1) Competitor (AID 1508620). Further: top concentration of the series differs between compounds. The method in brief: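 Fluorescence polarization competition: GST-tagged CIB1 (1 uM final) preincubated with compound 15 min at room temperature, then FITC-labelled alphaIIb peptide (100 nM final) added. After 15 min at room temperature, polarization read at Ex 480/Em 540.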

Experiment [2] is described as follows: Primary qHTS for inhibitors of nuclear receptor binding SET domain protein 2 (NSD2) in an isogenic RCH-ACV NSD2 p.E1099K mutant (9B) (AID 1645876). Further: nearly all actives have a fitted effect of over 70% in size. Further: potency means the concentration at half of the fitted maximal effect.

“And” between values parts separate entries of the source, which are not always exact repeats. Equal entries are not always repeated. Records with an inconclusive call do not appear. A call without a number means that no potency is given here. Values without a mark were called inactive. The source made the active and inactive calls. The call rests on the fitted dose curve; in most records, active means well fitted inhibition curve with a large enough effect; inconclusive means small, poorly fitted or top-dose-only effect; inactive means flat fitted curve, though single readings scatter.

Chain of Calcium and integrin-binding protein 1 (Homo sapiens) (Q99828 whole entry, looked up): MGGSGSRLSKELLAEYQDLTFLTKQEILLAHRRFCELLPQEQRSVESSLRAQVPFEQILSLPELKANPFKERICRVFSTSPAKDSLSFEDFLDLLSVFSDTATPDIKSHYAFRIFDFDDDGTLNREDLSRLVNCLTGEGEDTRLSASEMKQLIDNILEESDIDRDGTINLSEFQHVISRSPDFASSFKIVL

As for `C=C(C)C1CCC2(C(=O)O)CCC3(C(=O)O)C(CCC4C5(C)CCC(O)C(C)(C(=O)O)C5CCC43C)C12` (stereo not drawn), the Potency result in experiment [1] and in experiment [2] was “inactive” in each case.
For the compound `COc1cc2c(cc1OC)[C@@H]1[C@H](O)[C@@H](OC)C=C3CCN(C2)[C@H]31`, the Potency entry in experiment [1] was “inactive”. In addition, the Potency in experiment [2] is 4.5 µM (active).
For `C=C1C(=O)O[C@H](CCC)[C@H]1C(=O)O`, in that order: “inactive” and “inactive”.
For `COc1ccc(/C=C/C(=O)O[C@H]2[C@H](O[C@H]3[C@@H]4C=CO[C@@H](O[C@@H]5O[C@H](CO)[C@@H](O)[C@H](O)[C@H]5O)[C@@H]4[C@@]4(CO)O[C@@H]34)O[C@@H](C)[C@H](O)[C@H]2OC(C)=O)cc1`, in that order: “inactive” and “inactive”.
On to `C=CC(C)(C)c1[nH]c2cc3c(cc2c1CC1NC(=O)C2CCCN2C1=O)C=CC(C)(C)O3` (stereo not drawn), for which the Potency result in experiment [1] and in experiment [2] was “inactive” each time.
For the compound `COC(=O)CCC(=O)OC[C@]1(C)CCC[C@@]2(C)C3CC[C@]4(C)C=CC3(CCC12)C4` (stereo partly drawn), the Potency entry in experiment [1] and in experiment [2] was “inactive” each time.
Turning to `C[C@@H]1C(=O)O[C@H]2[C@H](O)C34[C@H]5C[C@@H](C(C)(C)C)C36[C@@H](OC(=O)[C@@H]6O)O[C@@]4(C(=O)O5)[C@@]12O` (stereo partly drawn), the Potency entry in experiment [1] and in experiment [2] was “inactive” each time.
With `COC(=O)C[C@H]1[C@]2(C)C3=C(C)[C@H](c4ccoc4)C[C@H]3O[C@@H]2[C@H](OC(C)=O)C2[C@](C)(C(=O)OC)C=CC(=O)[C@@]21C` (stereo partly drawn), the Potency entry in experiment [1] and in experiment [2] was “inactive” throughout.
For `COCCOc1cnc2ccn([C@H](C)c3nnc4c(F)cc(-c5cnn(C)c5)cn34)c(=O)c2c1`, the Potency entry in experiment [1] and in experiment [2] was “inactive” each time.
`CC(C)c1cc(C(=O)N2CC[C@H](NC(=O)C3CC3)C2)n[nH]1`: the Potency result in experiment [1] and in experiment [2] was “inactive” throughout.
As for `CC1=C(C(=O)O)/C(=C/CO[C@@H]2O[C@H](COC(=O)/C=C/c3ccc(O)cc3)[C@@H](O)[C@H](O)[C@H]2O)C(O)C1` (stereo partly drawn), the Potency result in experiment [1] and in experiment [2] was “inactive” in each case.
Regarding `CC1OC(OC2C(OC3C(O[C@H]4CC[C@@]5(C)C(CC[C@]6(C)C5C(=O)C=C5C7CC(C)(C)CC(O)[C@]7(C)CC[C@]56C)C4(C)C)OC(C(=O)O)C(O)C3O)OCC(O)C2O)C(O)C(O)C1O` (stereo partly drawn), in experiment [1], the Potency result is “inactive”. The activity change, negative = viability loss in experiment [2] was -6.05% [at 9.23 µM].
On the same counts, the results for `CC1OC(OC2C(C)OC(OC3C(O)C(CO)OC(O[C@H]4CC[C@@]5(C)C(CC[C@]6(C)C5CC=C5C7[C@@H](C)[C@H](C)CC[C@]7(C(=O)O)CC[C@]56C(=O)O)C4(C)C)C3O)C(O)C2O)C(O)C(O)C1O` (stereo partly drawn) are “inactive” and -0.763% [at 9.23 µM].
As to `CC(=O)C=C=C1C(C)(C)CC(O[C@@H]2O[C@H](CO)[C@@H](O)[C@H](O)[C@H]2O)CC1(C)O` (stereo partly drawn), the Potency result in experiment [1] and in experiment [2] was “inactive” in each case.
For `CC1(C)CC[C@]2(C(=O)O[C@@H]3O[C@H](CO)[C@@H](O)[C@H](O)[C@H]3O)CC[C@]3(C)C(=CCC4[C@@]5(C)CC[C@H](O[C@@H]6O[C@H](C(=O)O)[C@@H](O)[C@H](O)[C@H]6O)C(C)(C)C5CC[C@]43C)C2C1` (stereo partly drawn), the Potency entry in experiment [1] was “inactive”. Moreover, in experiment [2], the activity change, negative = viability loss is -3.82% [at 9.23 µM].
Take `COC(=O)C1=C2Nc3ccccc3C23CCN2CCCC(C(C)O)(C1)C23` (stereo not drawn): the Potency entry in experiment [1] and in experiment [2] was “inactive” throughout.
For the compound `CC(C)CC1NC(=O)C2CC3(O)c4ccccc4NC3N2C1=O` (stereo not drawn), the Potency result in experiment [1] and in experiment [2] was “inactive” in each case.
As for `Cc1ccccc1CN1C2=NCCN2C(=O)C2=C1CCN(Cc1ccccc1)C2`, the Potency entry in experiment [1] and in experiment [2] was “inactive” each time.
With `CC(C)=CCC[C@](C)(O[C@@H]1O[C@H](CO)[C@@H](O)[C@H](O)[C@H]1O)[C@H]1CC[C@]2(C)[C@@H]1[C@H](O)CC1[C@@]3(C)CC[C@H](O)C(C)(C)C3[C@@H](O[C@@H]3O[C@H](CO)[C@@H](O)[C@H](O)[C@H]3O[C@@H]3OC[C@@H](O)[C@H](O)[C@H]3O)C[C@]12C` (stereo partly drawn), the Potency entry in experiment [1] was “inactive”. Besides, the activity change, negative = viability loss in experiment [2] is -22.1% [at 9.23 µM].
Turning to `C[C@@H]1CN(Cc2ncccn2)C[C@H]1c1nc2c(cnn2C2CCOCC2)c(=O)[nH]1`, the Potency result in experiment [1] and in experiment [2] was “inactive” each time.
Turning to `CCCCc1nc2cc(/C=C/C(=O)NO)ccc2n1CCN(CC)CC`, the Potency entry in experiment [1] is “inactive”. Besides, the Potency in experiment [2] was 258 nM (active) and 590 nM (active).
Take `O=C(O)c1cc2cccc([N+](=O)[O-])c2[nH]1`: the Potency result in experiment [1] and in experiment [2] was “inactive” throughout.
For `COc1ccc([C@@H]2OC[C@H]3[C@@H]2CO[C@@H]3c2ccc(OC3OC(CO)C(O)C(O)C3O)c(OC)c2)cc1OC` (stereo partly drawn), the Potency result in experiment [1] and in experiment [2] was “inactive” throughout.
Regarding `CC1=CC2/C=C(\C)CC[C@@H](O)[C@@H](O)[C@@H]3O[C@@H]3C(=O)[C@]23C(=O)N[C@@H](CC(C)C)[C@@H]3[C@@H]1C` (stereo partly drawn), the Potency result in experiment [1] and in experiment [2] was “inactive” in each case.

The values above are taken from PubChem BioAssay (NCATS).
